A selection: hits, their analogues and other compounds. The true share with any hit is near 1.1%.
HTR5A ag = HTR5A agonists in luminescence cell assay, primary screen, counter-screen for OPRM1-OPRD1 heterodimer agonist project, full-deck HTS; AID 504692, 2011; activation, % at 9.3 µM; 340,000 tested, 0.61% active; 5-hydroxytryptamine receptor 5A (Homo sapiens), P47898; cell-based; in the data active = activation mostly above about 9.5%, no sharp cut-off; inactive = mostly below about 7.6%;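 also: 0% = cells with vehicle only and 100% = reference agonist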
MOR-DOR ag-1 = agonists of OPRM1-OPRD1 heterodimerization, primary screen, cell-based, luminescence | Mu-type opioid receptor (Homo sapiens) + Delta-type opioid receptor (Homo sapiens), … | cells | activation, % at 9.3 µM | 340,000 tested, 0.3% active; in the data active = activation above about 18%;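 also: 0% = vehicle-treated cells and 100% = reference agonist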
Target sequence (P35372 whole entry, looked up): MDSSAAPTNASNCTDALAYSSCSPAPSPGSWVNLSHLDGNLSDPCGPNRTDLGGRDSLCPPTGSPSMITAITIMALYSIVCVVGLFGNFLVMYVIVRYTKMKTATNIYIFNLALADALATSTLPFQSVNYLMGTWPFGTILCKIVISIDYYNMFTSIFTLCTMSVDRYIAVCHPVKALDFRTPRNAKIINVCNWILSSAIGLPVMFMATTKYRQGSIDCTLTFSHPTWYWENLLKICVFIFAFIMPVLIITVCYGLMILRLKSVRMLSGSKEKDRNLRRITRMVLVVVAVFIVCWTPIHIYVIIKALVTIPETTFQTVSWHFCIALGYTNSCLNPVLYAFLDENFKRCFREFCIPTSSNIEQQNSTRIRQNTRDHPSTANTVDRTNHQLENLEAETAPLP
Target sequence (P41143 whole entry, looked up): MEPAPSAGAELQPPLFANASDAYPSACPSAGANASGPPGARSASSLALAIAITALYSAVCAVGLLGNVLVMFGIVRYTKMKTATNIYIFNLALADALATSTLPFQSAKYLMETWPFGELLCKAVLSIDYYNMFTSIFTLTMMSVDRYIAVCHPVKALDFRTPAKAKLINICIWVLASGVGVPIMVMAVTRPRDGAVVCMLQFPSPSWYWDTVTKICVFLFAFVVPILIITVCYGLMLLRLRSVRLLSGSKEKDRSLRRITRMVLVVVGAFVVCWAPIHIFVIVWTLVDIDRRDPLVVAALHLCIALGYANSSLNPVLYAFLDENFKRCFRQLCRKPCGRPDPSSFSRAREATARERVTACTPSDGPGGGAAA
MOR-DOR inv ag-1 = inverse agonists of MOR-DOR heterodimerization, primary screen, cell-based, luminescence; AID 504357, 2011; Mu-type opioid receptor (Homo sapiens) + Delta-type opioid receptor (Homo sapiens), …; cell-based MOR-DOR heterodimer luminescence, inverse agonism; inhibition, % at 9.3 µM; 340,000 tested, 0.21% active; in the data active = inhibition above about 22%, passing the limit was not always enough;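 also: 0% = cells with DMSO and 100% = wells without cells with DMSO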
HTR5A inv ctr = HTR5A inverse agonists in luminescence cell assay, primary screen, counter-screen for OPRM1-OPRD1 heterodimer inverse agonist project, full-deck HTS; 340,000 tested, 0.083% active; 5-hydroxytryptamine receptor 5A (Homo sapiens), P47898; HTR5A cell line, inverse agonism; AID 504634, 2011; inhibition, % at 9.3 µM; in the data active = inhibition mostly above about 23%, no sharp cut-off; inactive = mostly below about 18%;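 also: 0% = cells with DMSO and 100% = no-cell wells with DMSO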
OPRM1-D1 inv cf = inverse agonists of MOR-DOR heterodimerization, confirmation, cell-based, luminescence | shares compounds with MOR-DOR inv ag-1 | cells expressing OPRM1/OPRD1 heterodimer | inhibition, % at 9.3 µM | 580 tested, 20% active | AID 504900, 2011; in the data active = inhibition above about 32%;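 also: 0% = cells with DMSO and 100% = wells lacking cells with DMSO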
HTR5A inv count = HTR5A inverse agonists, counter-screen for OPRM1-OPRD1 inverse agonist project, cell-based, luminescence. inhibition, % at 9.3 µM. 580 tested, under 10 active. shares compounds with MOR-DOR inv ag-1. HTR5A-expressing cells, inverse agonism;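 also: 0% = cells with DMSO and 100% = no-cell wells with DMSO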
MOR-DOR inv ag-2 = inverse agonists of MOR-DOR heterodimerization, counter-screen for HTR5A inverse agonist project, cell-based, luminescence. inhibition, % at 9.3 µM. U2OS counter-screen cells, complementation luminescence. AID 504912, 2011. shares compounds with HTR5A inv ctr. 190 tested, under 10 active;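 also: 0% = cells with DMSO and 100% = wells without cells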
HTR5A inv confrm = HTR5A inverse agonists, retest of hits, confirmation, cell-based, luminescence; shares compounds with HTR5A inv ctr; HTR5A-expressing cells, inverse agonism; inhibition, % at 9.3 µM; 190 tested, under 10 active;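 also: 0% = cells with DMSO and 100% = no cells with DMSO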
MOR-DOR ag-2 = OPRM1-OPRD1 heterodimerization promoters, counter-screen for HTR5A agonist project, cell-based, luminescence. shares compounds with HTR5A ag. U2OS counter-screen cells, complementation luminescence, 3 h. activation, % at 9.3 µM. 800 tested, 13% active; in the data active = activation above about 18%
HTR5A ag conf = HTR5A agonists, retest of hits, confirmation, cell-based, luminescence; HTR5A agonist cell assay; 800 tested, 17% active; activation, % at 9.3 µM; AID 504915, 2011; shares compounds with HTR5A ag; in the data active = activation above about 17%;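 also: 0% = cells with vehicle only and 100% = full reference agonist response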
Numbers without * were called inactive; i = inactive; . = no result shown. Unless noted, no rule for the calls is given here.

SMILES | HTR5A ag | MOR-DOR ag-1 | MOR-DOR inv ag-1 | HTR5A inv ctr | MOR-DOR inv ag-2 | HTR5A inv confrm | others
O=C(CSc1nnc(-c2ccccc2Br)o1)N1CCOCC1 | -9.3 | -0.4 | 2.0 | 24.8* | i | -64.0
COC(=O)C1CN(C(=O)COc2cc(C)cc(C)c2)c2ccccc2O1 (stereo unspecified) | -1.6 | -2.3 | 13.2 | 6.0 | . | .
CNC(=O)c1nnsc1S(=O)(=O)c1ccc(Cl)cc1 | -6.1 | -5.6 | 32.1* | 17.4 | . | . | OPRM1-D1 inv cf=-9.7;HTR5A inv count=-9.7
N#CC(C#N)=NNc1ccc([N+](=O)[O-])cc1 | 15.3* | -5.8 | 30.9* | -15.0 | . | . | OPRM1-D1 inv cf=9.1;HTR5A inv count=-10.6;MOR-DOR ag-2=-0.7;HTR5A ag conf=3.3
COc1ccc(/C=C/c2ccc3cccc(O)c3n2)c(OC)c1OC | -9.3 | -2.6 | 12.7 | 34.8* | -57.7 | 28.1
CN(CCOc1ccc(Cl)cc1)C(=O)Cc1ccc(S(=O)(=O)N2CCOCC2)s1 | -2.3 | -2.2 | 9.5 | 5.7 | . | .
O=C(NC(c1ccc(Cl)cc1)c1cc(Cl)c2cccnc2c1O)c1cccnc1 (stereo unspecified) | -11.3 | -0.9 | 5.5 | 30.4* | -0.1 | -8.9
O=[N+]([O-])c1ccc(S(=O)(=O)Nc2cccc(-c3ccc(N4CCOCC4)nn3)c2)cc1 | -1.3 | 5.4 | -35.2 | 42.5* | -21.3 | -13.2
O=C(c1cc2ccccc2o1)N1CCN(C/C=C/c2ccccc2)CC1 | 1.7 | 1.3 | -6.9 | -18.4 | . | .
CCC(=O)c1ccc(OCC(O)CNC(C)c2ccccc2)cc1 (stereo unspecified) | 1.5 | 2.2 | -12.8 | -5.0 | . | .
CCOc1cc(N2CCOCC2)c(OCC)cc1NC(=O)c1oc2ccccc2c1C | -8.4 | 2.1 | -10.7 | 23.6* | -29.9 | 4.2
COc1cccc(C(=O)Nc2ccc(N3CCN(C(=O)c4cccs4)CC3)cc2)c1 | -13.7 | -0.7 | 3.6 | 33.3* | i | -12.7
CCOc1cc(N2CCOCC2)c(OCC)cc1NC(=O)COc1ncnc2ccccc12 | -5.1 | -1.6 | 7.1 | -7.9 | . | .
Cn1c(N=Nc2ccc(N3CCOCC3)cc2)[n+](C)c2ccccc21 | -14.2 | -3.0 | 14.3 | 36.6* | -75.6 | -36.1
O=[N+]([O-])c1ccc(N/N=C/c2cccc(O)c2O)c(S(=O)(=O)N2CCOCC2)c1 | -9.4 | 1.3 | -6.5 | 48.0* | -23.5 | 27.4
COc1cccc(/C=C/c2ccc3cccc(O)c3n2)c1OC | -8.6 | 2.6 | -13.5 | 31.6* | -67.5 | 11.6
CCC(C)NS(=O)(=O)c1ccc(OCC(=O)NCc2ccc(OC)cc2)cc1 (stereo unspecified) | -2.6 | -0.5 | 2.8 | -26.3 | . | .
COc1cc(-c2nc3cnccn3c2Nc2ccc3c(c2)OCCO3)ccc1O | 9.8 | -0.8 | 4.7 | -26.2 | . | .
O=C(CSc1nnc(-c2ccccc2O)o1)N1CCOCC1 | -2.7 | -0.4 | 2.7 | 7.8 | . | .
Cc1ccc(S(=O)(=O)CC2CSc3nc4ccccc4n32)cc1 (stereo unspecified) | -0.4 | -0.5 | 2.9 | -13.2 | . | .
O=C1CCC[C@@H]2C[C@@]3(C[C@@H]4CCN1[C@H]24)Nc1cc([N+](=O)[O-])ccc1NC3=NC1CCCCC1 | -2.3 | -2.9 | 16.3 | 35.4* | -24.3 | -12.9
N=C1C=CC(=C(c2ccc(N)cc2)c2ccc(N)cc2)C=C1 | -8.0 | 0.8 | -3.9 | 31.4* | -82.6 | -0.6
O=C(CSc1nccc(=O)[nH]1)N1CCN(c2ccccc2)CC1 | 2.6 | -4.5 | 23.4 | -6.8 | . | .
C[C@@H](NC(=O)c1nc[nH]c1C(=O)NCc1ccccc1)c1ccccc1 | 1.5 | 5.5 | -30.1 | 7.3 | . | .
Cc1nc2cc(NCc3ccccc3O)ccc2n1Cc1ccccc1 | 1.3 | -1.3 | 6.4 | -3.6 | . | .
SMILES | HTR5A ag | MOR-DOR ag-1 | MOR-DOR inv ag-1 | HTR5A inv ctr | MOR-DOR inv ag-2 | HTR5A inv confrm | others
CCNC(=S)NNC(=S)NCc1ccccc1 | -3.1 | -3.8 | 20.9 | 12.5 | . | .
C=CCn1c(Cc2cccc3ccccc23)n[nH]c1=S | -8.1 | 0.8 | -4.0 | 28.2* | 2.4 | 2.1
CCOc1ccc(C2C(C(=O)c3cccs3)=C(O)C(=O)N2Cc2cccnc2)cc1OC (stereo unspecified) | -2.7 | -2.1 | 9.9 | 7.4 | . | .
CCO[C@@H]1OC(C(=O)N2CCN(Cc3ccccc3)CC2)=C[C@H](c2ccc(Br)cc2)[C@H]1CCCO | -7.0 | -2.1 | 12.0 | 36.6* | 18.0 | 2.5
CN(C)c1ccc2nc3c(=O)[nH]c(=O)nc-3n(CC(O)C(O)C(O)CO)c2c1 (stereo unspecified) | -9.1 | -5.7 | 29.1 | 33.2* | 17.5 | 85.4*
Cn1ccsc1=NC(=O)c1ccc(S(C)(=O)=O)cc1 | -1.2 | -1.2 | 6.9 | 2.8 | . | .
O=C(Nc1ccc(N2CCN(C(=O)c3cccs3)CC2)cc1)c1cccc(F)c1 | 4.3 | 1.7 | -13.9 | -12.8 | . | .
COc1ccc(C(C#N)=C2C=CC(=NO)C=C2)cc1 | 0.8 | -9.6 | 47.6* | -2.0 | . | . | OPRM1-D1 inv cf=-46.7;HTR5A inv count=-34.9
CCCc1ccc(C(=O)NNc2cccc(C)c2)cc1 | -7.1 | -8.8 | 43.9* | 0.1 | . | . | OPRM1-D1 inv cf=25.4;HTR5A inv count=13.6
O=C1c2cccnc2C(=O)N1CO | 3.5 | -2.9 | 12.2 | 5.0 | . | .
O=[N+]([O-])c1ccc(N/N=C/c2ccc(O)c(O)c2O)c(S(=O)(=O)N2CCOCC2)c1 | -10.2 | -0.6 | 3.6 | 26.7* | 7.8 | 5.1
CC(=O)N1CCc2cc(S(=O)(=O)CCC(=O)Nc3cc(C)cc(C)c3)ccc21 | 5.9 | -1.0 | 5.2 | 5.6 | . | .
N#CC1=C(N)Oc2c(ccc3cccnc23)C1c1ccccc1 (stereo unspecified) | -12.1 | -2.7 | 14.3 | 33.1* | -6.9 | 4.6
N#C/C(=C1/C(=O)Nc2ccc(Br)cc21)c1ccccn1 | -4.2 | -10.5 | 49.1* | 11.5 | . | . | OPRM1-D1 inv cf=i;HTR5A inv count=3.9
C=CCSc1nsc(NC(=O)Nc2ccc(F)cc2)n1 | 4.0 | 3.1 | -15.5 | -14.9 | . | .

Screening results deposited in PubChem by The Scripps Research Institute Molecular Screening Center.
